ABCB6 inh MLPCN = human ABCB6 transporter inhibition | K562-ABCB6 porphyrin accumulation, flow cytometry, 1 h; hits give low values | fluorescence ratio to DMSO, % at 10 µM | 360,000 compounds, 0.19% hits;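 active = fluorescence ratio to DMSO below 75%, the collection mean minus 3 SD; inconclusive = too few cells collected in the well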;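 also: signal is porphyrin accumulated inside mitochondria; lower ratio means ABCB6 inhibition with less porphyrin fluorescence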
Target sequence (Q9NP58 whole entry, looked up): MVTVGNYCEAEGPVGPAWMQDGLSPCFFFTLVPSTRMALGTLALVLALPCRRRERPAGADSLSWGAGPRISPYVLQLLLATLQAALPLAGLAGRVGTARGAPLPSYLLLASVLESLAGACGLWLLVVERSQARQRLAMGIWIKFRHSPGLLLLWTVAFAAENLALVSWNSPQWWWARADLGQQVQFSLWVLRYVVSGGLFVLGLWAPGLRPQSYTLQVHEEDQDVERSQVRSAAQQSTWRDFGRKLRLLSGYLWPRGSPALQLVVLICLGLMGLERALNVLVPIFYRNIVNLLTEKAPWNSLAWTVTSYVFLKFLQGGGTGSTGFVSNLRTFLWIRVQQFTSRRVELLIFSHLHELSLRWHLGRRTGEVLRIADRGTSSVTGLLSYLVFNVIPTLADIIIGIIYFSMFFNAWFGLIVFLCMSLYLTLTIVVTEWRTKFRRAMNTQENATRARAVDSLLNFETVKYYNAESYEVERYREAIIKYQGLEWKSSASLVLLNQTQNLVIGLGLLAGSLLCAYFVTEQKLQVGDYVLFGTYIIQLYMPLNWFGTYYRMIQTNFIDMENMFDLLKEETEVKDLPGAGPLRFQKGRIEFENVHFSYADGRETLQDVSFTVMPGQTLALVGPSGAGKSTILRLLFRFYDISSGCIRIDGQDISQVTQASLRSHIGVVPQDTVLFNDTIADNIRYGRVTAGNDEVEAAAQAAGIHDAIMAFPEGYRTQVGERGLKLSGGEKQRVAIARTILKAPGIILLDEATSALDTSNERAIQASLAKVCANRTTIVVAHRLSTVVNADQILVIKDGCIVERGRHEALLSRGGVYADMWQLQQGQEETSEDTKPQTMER
Granule exo inh = blocks lytic granule exocytosis | TALL-104 LAMP-1 surface exposure, flow cytometry; cells stimulated with thapsigargin and PMA | 360,000 compounds, 0.66% hits | inhibition, % at 10 µM;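 active = inhibition above about 55%, limit read from the data; inconclusive = no clear call, values can overlap the other calls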
Myeloid diff MLP = compounds promoting myeloid differentiation. ER-HoxA9 myeloid progenitors, lysozyme-GFP differentiation, flow cytometry. calls only at 10 µM. 360,000 compounds, 1% hits;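 active = normalized GFP-positive differentiation at or above the plate's own cutoff, the solvent-only control mean plus 3 SD; inconclusive = no clear call, values can overlap the other calls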;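 also: cells exposed to compound for four days before flow analysis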
Hits are given with their value; - = inactive; ? = inconclusive; . = no result given; + = active, no number. Shown are actives, neighbours in structure and some others; about 1.8% of the full set was active somewhere.

SMILES	ABCB6 inh MLPCN	Granule exo inh	Myeloid diff MLP
O=C(NCC(=O)N1CCCCCC1)c1ccc(Br)cc1	-	-	-
COc1cccc(NC(=S)NC2CC(C)CC(C)(C)C2)c1 (centres undefined)	-	-	-
N#Cc1ccc(-c2cccnc2)nc1SCC(=O)Nc1sc2c(c1C#N)CCC2	-	-	-
CC(C)CN=Cc1c(O)c([N+](=O)[O-])cc2oc3c(c12)CCCC3	-	95	-
Cc1c(CC(=O)N2CCC(O)CC2)c(=O)oc2cc3c(cc12)CCC1(CCCCC1)O3	-	-	-
O=C(Nc1cc(S(=O)(=O)Nc2ccccc2Cl)ccc1O)c1sc2cc(Cl)ccc2c1Cl	-	-	+
COc1ccc(Nc2c(-c3ccco3)nc3ccc(C)cn23)cc1	-	-	+
CCCCOc1ccc(/C=C/C(=O)OCC(=O)NC(=O)NCC(C)C)cc1OCC	-	-	-
CN(C)CCC(=O)N1C/C(=C/c2ccccc2)C(=O)/C(=C\c2ccccc2)C1	-	67.8	?
COc1ccc(CCC(=O)Nc2cccc(S(=O)(=O)N3CCCCCC3)c2)cc1OC	-	-	-
NN(Cc1ccccc1)C(=S)Nc1ccc(Cl)c(Cl)c1	-	61	-
C[C@H](NC(=O)c1[nH]cnc1C(=O)Nc1ccc(CNC(=O)OC(C)(C)C)cc1)C(=O)OC(C)(C)C	-	-	-
COC(=O)[C@H]1[C@@H](C)N(Cc2ccccc2)C(=O)N[C@H]1c1cccc(C(F)(F)F)c1	-	-	+
CCC(=O)N(C1=C(NC)C(=O)c2ccccc2C1=O)C(C)C	-	-	-
COc1ccc(S(=O)(=O)N2CCCOC2CNC(=O)C(=O)NCCCN2CCOCC2)cc1 (centres undefined)	-	-	.
O=C1CC(C(=O)N2CCN(c3ccccn3)CC2)CN1Cc1ccccc1Cl (centres undefined)	-	-	-
COc1cccc(Nc2nc(-c3sc(NC(=O)c4ccccc4)nc3C)cs2)c1	-	-	+
COc1cc(/C=N/NC(=O)C2CCN(CC(O)COCc3ccccc3)CC2)ccc1O (centres undefined)	-	-	-
O=c1oc(-c2cccc(Cl)c2)nc2c1cnn2-c1ccccc1	-	-	-
COc1ccc(Oc2ccc(NC(=O)c3ccccc3C)cc2)cc1	-	-	-
CN1C(C(=O)Nc2ccccn2)=C(O)c2sccc2S1(=O)=O	-	-	+
COc1cccc(OCC(O)CN2CCC(CN3C(=O)c4cccc5cccc(c45)C3=O)CC2)c1 (centres undefined)	-	-	?
CC(C)(C)c1ccc(O)c(N=Cc2cc(Br)ccc2O)c1	-	-	-
COCCNC(=O)C1(C)CCN(C(=O)c2ccc(C(F)(F)F)nc2C)C1 (centres undefined)	-	-	-
O=C(c1ccc(CSc2nc3ccncc3[nH]2)cc1)N1CCCCC1	-	-	-
SMILES	ABCB6 inh MLPCN	Granule exo inh	Myeloid diff MLP
COc1cc(/C=C(\C#N)c2nc3ccccc3o2)ccc1O	-	-	+
CC(C)OC(=O)CSc1nnc(CNc2ccc(Cl)cc2)n1C	-	-	-
CCOC(=O)C1Nc2ccccc2C2C(O)C(O)CC12 (centres undefined)	-	-	+
COc1ccc(N[C@@H]2CCN3C(=O)c4ccccc4[C@@H]3C[C@H]2O)cc1	-	-	-
Cc1nn(Cc2ccccc2)c(Cl)c1C(=O)OCc1nnc(-c2ccccc2)o1	-	-	-
O=[N+]([O-])c1ccc(N=Nc2c(O)[nH]c3ccc(F)cc23)cc1	-	-	-
Cc1c(Cl)cccc1-c1ccc(C(=O)N2CCN(c3ccc([N+](=O)[O-])cc3)CC2)o1	-	58	-
Cc1cc(N)ccc1-n1nc2ccccc2n1	-	-	+
Cc1nnc(N2C(=O)C(O)=C(C(=O)c3ccco3)C2c2ccc(C(C)(C)C)cc2)s1 (centres undefined)	-	-	+
O=C1C=C(c2ccc(Cl)c(C(F)(F)F)c2)C[C@@H](c2ccc3c(c2)OCO3)C1	-	-	-
COc1ccccc1NNC(=O)C(O)(c1ccccc1)c1ccccc1	-	104.1	-
CCC(C)[C@H](NC(=O)Nc1ccc(S(N)(=O)=O)cc1)C(=O)O (some centres undefined)	-	-	-
O=C(NC1CCCC1)N[C@@H]1C=C[C@@H](CC(=O)N2CCOCC2)O[C@@H]1CO	.	-	-
COc1cccc(C(=O)NCC(=O)OCC(=O)Nc2cc(OC)c([N+](=O)[O-])cc2C)c1	-	-	-
CC(=O)Oc1oc(-c2ccccc2)nc1C=Nc1ccc(N(C)C)cc1	-	94	-
CCOc1cc(/C=N\Nc2ccc([N+](=O)[O-])cc2)ccc1OCC(=O)Nc1ccc(C)c(C)c1	-	-	.
CC(=O)Nc1ccc(S(=O)(=O)N(C)c2ccc(OCC(=O)NCCc3ccccc3F)cc2)cc1	-	-	-
Cc1cccc(NC(=O)CSc2nccn2Cc2ccco2)c1C	-	-	-
CCOC(=O)N1CCC(N(CCN(C)C)C(=S)Nc2ccc(Oc3ccccc3)cc2)CC1	-	-	-
